Screens as filed in PubChem BioAssay.
The sample as a whole holds a higher share of hits than the screen did.
RECQ1 helicase: qHTS Assay for Inhibitors of RecQ-Like Dna Helicase 1 (RECQ1). ATP-dependent DNA helicase Q1 (Homo sapiens), P46063. RECQ1 DNA unwinding, red fluorescence kinetic read. Potency, µM (top dose mostly 57.3 µM), actives largely listed as inhibitors. 240,000 compounds, 0.54% hits; note: nearly all actives have a fitted effect of over 30% in size
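RECQ1T1 50 nM; forked duplex (20 bp + 30-nt ss tails) 200 nM, ATP 2 mM final; pH 8.0, 2 mM MgCl2, 2.5 ug/ml poly(dI-dC); 15 min compound preincubation; discontinuous kinetic read over 2 h at RT.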
RGS12 GoLoco inh: qHTS Assay for Inhibitors of RGS12 GoLoco Motif Activity (Red Fluorophore) | Guanine nucleotide-binding protein G(i) subunit alpha-1 (Homo sapiens), P63096 | Gai1:RGS12 GoLoco peptide FP, rhodamine, 10 min | Potency, µM (highest dose often 61.6 µM), actives largely listed as inhibitors | 230,000 compounds, 0.44% hits | AID 880, 2007; active = well fitted inhibition curve with a large enough effect, not every such curve was filed as active; inactive = no such curve, though single readings can be large or run the other way; note: nearly all actives have a fitted effect of over 30% in size
BLM helicase inh: qHTS Assay for Inhibitors of Bloom's syndrome helicase (BLM); Potency, µM (titrated, usually from 56.1 µM), most hits filed as inhibitors; RecQ-like DNA helicase BLM (Homo sapiens), P54132; 350,000 compounds, 0.2% hits; AID 2528, 2010; recombinant BLM DNA unwinding, fluorescence dequenching; note: nearly all actives have a fitted effect of over 35% in size
L3MBTL1 inh-1: qHTS Assay for the Inhibitors of L3MBTL1; Lethal(3)malignant brain tumor-like protein 1 (Homo sapiens), Q9Y468; AlphaScreen L3MBTL1–H3K9me1 peptide binding; Potency, µM (titrated, usually from 57.1 µM), hits mostly inhibitors; 230,000 compounds, 0.66% hits; AID 485360, 2010; note: nearly all actives have a fitted effect of over 60% in size
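Displacement of a biotinylated histone H3(1-15) peptide monomethylated at Lys9 (75 nM) from L3MBTL1 (50 nM) was measured by AlphaScreen after a 30 min room-temperature compound incubation; cefsulodin titration served as intraplate control.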
APEX1 inh: qHTS Assay for Inhibitors of the Human Apurinic/apyrimidinic Endonuclease 1 (APE1); DNA repair nuclease/redox regulator APEX1 (Homo sapiens), P27695; recombinant APE1, TAMRA/BHQ-2 abasic DNA cleavage fluorescence; Potency, µM (doses to about 65.8 µM), hits mostly inhibitors; 350,000 compounds, 0.35% hits; note: nearly all actives have a fitted effect of over 55% in size
Target sequence (P27695 whole entry, looked up): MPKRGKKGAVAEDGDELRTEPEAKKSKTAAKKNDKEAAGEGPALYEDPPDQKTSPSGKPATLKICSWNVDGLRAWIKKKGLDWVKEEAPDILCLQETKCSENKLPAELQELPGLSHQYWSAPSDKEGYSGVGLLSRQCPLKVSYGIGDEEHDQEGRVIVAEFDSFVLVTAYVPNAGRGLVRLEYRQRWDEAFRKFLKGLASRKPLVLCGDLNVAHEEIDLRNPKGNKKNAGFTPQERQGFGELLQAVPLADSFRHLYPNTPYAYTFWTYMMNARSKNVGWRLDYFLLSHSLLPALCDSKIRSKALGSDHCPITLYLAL
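Readout is kinetic fluorescence (ex 525, em 598 nm) from cleavage of 50 nM TAMRA/BHQ-2 THF abasic duplex by 0.75 nM APE1, compound added 15 min beforehand at RT.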
KDM4E inh: qHTS Assay for Inhibitors of Human Jumonji Domain Containing 2E (JMJD2E); JMJD2E catalytic domain, FDH-coupled NADH fluorescence (FDH is formaldehyde dehydrogenase); Potency, µM (doses to about 57.1 µM), actives largely listed as inhibitors; 230,000 compounds, 1.6% hits; AID 2147, 2009; active = well fitted inhibition curve with a large enough effect, not every such curve was filed as active; inconclusive = small, poorly fitted or top-dose-only effect, or another doubt; inactive = no such curve, though single readings can be large or run the other way; note: nearly all actives have a fitted effect of over 50% in size
L3MBTL1 inh-2: qHTS Assay for the Inhibitors of L3MBTL1: Hit Validation | shares compounds with L3MBTL1 inh-1 | L3MBTL1 methyl-lysine binding inhibition, biochemical qHTS | Potency, µM, actives largely listed as inhibitors | 500 compounds, 91% hits | AID 540279, 2011; note: nearly all actives have a fitted effect of over 70% in size
L3MBTL1 ctr: qHTS Assay for the Inhibitors of L3MBTL1: Hit Validationin AlphaScreen Counterscreen; 500 tested, under 10 active; AlphaScreen counterscreen, signal inhibition; Potency, µM (top dose mostly 57.1 µM), actives largely listed as inhibitors; AID 602224, 2012; shares compounds with L3MBTL1 inh-1
Large screens that a line does not name were inactive (follow-up assays come after a bar, where shown). Unless noted, calls come from the whole dose curve; as a rule, active = well fitted curve in the direction sought with a large enough effect; inconclusive = small, poorly fitted or top-dose-only effect, or another doubt; inactive = no such curve, though single readings can be large; an effect the other way counts as inactive or inconclusive.

COc1cc(NC(=O)CN2C(=O)C(c3ccc(C)cc3)=NC23CCCCC3)cc(OC)c1	none (no result: RECQ1 helicase, RGS12 GoLoco inh, L3MBTL1 inh-1, APEX1 inh, KDM4E inh)
COc1ccc(C(N)c2nccc3cc(OC)c(OC)cc23)cc1OC (stereo not drawn)	L3MBTL1 inh-1 28µM (no result: RECQ1 helicase, RGS12 GoLoco inh, KDM4E inh) | L3MBTL1 inh-2 12 | L3MBTL1 ctr inconclusive
Cc1nc2c(c(SCC(=O)Nc3ccccc3C(F)(F)F)n1)CCC2	none (no result: RECQ1 helicase, RGS12 GoLoco inh, L3MBTL1 inh-1, APEX1 inh, KDM4E inh)
CCCN(Cc1cccs1)C(=O)Nc1cc(OC)ccc1OC	none (no result: RECQ1 helicase, RGS12 GoLoco inh, L3MBTL1 inh-1, APEX1 inh, KDM4E inh)
CCCN(C(=O)c1cccc(-n2cccc2)c1)c1c(N)n(Cc2ccccc2)c(=O)[nH]c1=O	L3MBTL1 inh-1 10µM, APEX1 inh 6.7µM (no result: RECQ1 helicase, RGS12 GoLoco inh, BLM helicase inh, KDM4E inh) | L3MBTL1 inh-2 4.7 | L3MBTL1 ctr inactive
O=C(/C=C/c1ccco1)Nc1cc(Cl)ccc1C(=O)O	L3MBTL1 inh-1 28µM, APEX1 inh inconclusive | L3MBTL1 inh-2 11 | L3MBTL1 ctr inactive
O=C(CSc1cccc2cccnc12)Nc1ccc(S(=O)(=O)N2CCOCC2)cc1	L3MBTL1 inh-1 22µM, KDM4E inh inconclusive | L3MBTL1 inh-2 inconclusive | L3MBTL1 ctr inconclusive
COc1ccccc1-c1csc(N2CCC(C(N)=O)CC2)n1	none (no result: RECQ1 helicase, RGS12 GoLoco inh, BLM helicase inh, L3MBTL1 inh-1, KDM4E inh)
COc1cc(N)c(Cc2nccc3cc(OC)c(OC)cc23)cc1OC	none
CSc1ccc(CCNC(=O)CCCn2nc(C)c3sc4ccccc4c3c2=O)cc1	none (no result: RECQ1 helicase, RGS12 GoLoco inh, L3MBTL1 inh-1, APEX1 inh, KDM4E inh)
CC(=O)N(Cc1cccnc1)c1nc2c(C)cccc2s1	none (no result: RECQ1 helicase, RGS12 GoLoco inh, L3MBTL1 inh-1, APEX1 inh, KDM4E inh)
CCN=C1S/C(=C\c2ccc(-c3cccc(C(=O)O)c3)o2)C(=O)N1CC	L3MBTL1 inh-1 40µM | L3MBTL1 inh-2 24 | L3MBTL1 ctr inactive
O=C(NCc1ccco1)c1cc2ccc(O)cc2oc1=O	RECQ1 helicase inconclusive, L3MBTL1 inh-1 20µM, APEX1 inh inconclusive, KDM4E inh inconclusive | L3MBTL1 inh-2 9.5 | L3MBTL1 ctr inactive
COc1ccccc1N1CCN(C(=O)c2ccc3nc(-c4ccco4)c(-c4ccco4)nc3c2)CC1	L3MBTL1 inh-1 28µM, APEX1 inh inconclusive, KDM4E inh inconclusive | L3MBTL1 inh-2 19 | L3MBTL1 ctr inactive
Oc1c(Cl)cc(Cl)cc1/C=N/Nc1ncc(Br)cn1	none
Oc1ccccc1N=Cc1c(O)ccc2ccccc12	L3MBTL1 inh-1 28µM, KDM4E inh 25µM | L3MBTL1 inh-2 6 | L3MBTL1 ctr inactive
CCCCN(C(=O)c1cccc(-n2cccc2)c1)c1c(N)n(CCC)c(=O)[nH]c1=O	L3MBTL1 inh-1 14µM (no result: RECQ1 helicase, RGS12 GoLoco inh, BLM helicase inh, KDM4E inh) | L3MBTL1 inh-2 9.5 | L3MBTL1 ctr inactive
COc1ccc(Cl)cc1NC(=O)Cn1c(=O)n(Cc2ccco2)c(=O)c2ccc(C(=O)NC3CCCC3)cc21	none (no result: RECQ1 helicase, RGS12 GoLoco inh, L3MBTL1 inh-1, APEX1 inh, KDM4E inh)
COc1ccc2c(CC(=O)NCc3ccc4c(c3)OCO4)coc2c1	L3MBTL1 inh-1 25µM | L3MBTL1 inh-2 27 | L3MBTL1 ctr inactive
CC(C)COP(=O)(c1ccc(N(C)C)cc1)C(O)c1ccc(N(C)C)cc1 (stereo not drawn)	none (no result: RECQ1 helicase, RGS12 GoLoco inh, L3MBTL1 inh-1, KDM4E inh)
O=C(COC(=O)C1CCN(S(=O)(=O)c2cccs2)CC1)c1cc2ccccc2o1	L3MBTL1 inh-1 32µM | L3MBTL1 inh-2 inconclusive | L3MBTL1 ctr inactive
CCN=C1S/C(=C/c2ccc(-c3ccc(Cl)cc3C(=O)O)o2)C(=O)N1CC	none (no result: RECQ1 helicase, RGS12 GoLoco inh, L3MBTL1 inh-1, KDM4E inh)
CC(C)(O)C(O)COc1c2ccoc2cc2oc(=O)ccc12 (stereo not drawn)	L3MBTL1 inh-1 inconclusive, APEX1 inh inconclusive, KDM4E inh inconclusive
